Data published in PubChem BioAssay (NCI).
This is part of a sample that, as a whole, favours compounds with a hit. Of some 79,000 tested, about 15% had one in any assay. Unmarked numbers belong to inactive results. Calls of active or inactive are those of the source. Cut-off read from the data, not from the text of the source: active = growth inhibition above about 70%; inactive = the rest.

Tests used:
[1] = NCI Yeast Anticancer Drug Screen. Data for the rad50 strain (AID 155);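 note: 0% = growth of vehicle-only cultures of the same strain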; settings: S. cerevisiae rad50 strain growth inhibition, stronger effect = higher value
Method in brief: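 DNA repair mutant yeast, compound exposure, growth read-out; inhibition is taken relative to vehicle.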

[2] = NCI Yeast Anticancer Drug Screen. Data for the mec2-1 strain (AID 157); settings: S. cerevisiae mec2-1 strain, stronger effect = higher value
Method in brief: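 Vehicle-treated cultures served as reference for growth inhibition of compound-exposed mec2-1 yeast.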

[3] = NCI Yeast Anticancer Drug Screen. Data for the sgs1 mgt1 strain (AID 161);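 note: 0% = growth of cultures given vehicle only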; settings: S. cerevisiae sgs1 mgt1 strain, stronger effect = higher value
Method in brief: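 Inhibition of yeast growth, normalised to vehicle-treated controls, is reported for a strain bearing genetic alterations in DNA damage repair.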

[4] = NCI Yeast Anticancer Drug Screen. Data for the cln2 rad14 strain (AID 165);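 note: 0% = growth equal to vehicle treated cultures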; settings: S. cerevisiae cln2 rad14 strain, stronger effect = higher value
Method in brief: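 Each compound was tested on cln2 rad14 yeast. Inhibition of growth was calculated against vehicle-exposed controls.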

[5] = NCI Yeast Anticancer Drug Screen. Data for the bub3 strain (AID 167); settings: S. cerevisiae bub3 mutant strain, stronger effect = higher value
Method in brief: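 In this screen, a yeast mutant lacking normal mitotic checkpoint function is challenged with compound. Relative growth versus vehicle gives the inhibition value.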

[6] = NCI Yeast Anticancer Drug Screen. Data for the mlh1 rad18 strain (AID 175); settings: S. cerevisiae mlh1 rad18 strain growth inhibition, stronger effect = higher value
Method in brief: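 Vehicle-treated cultures served as the reference for growth inhibition in a yeast strain carrying DNA damage repair alterations exposed to each compound.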

[7] = at 5.0 µM (retest, dose inferred, filed as 0.5)
[8] = at 50.0 µM (retest, dose inferred, filed as 5.0)

SMILES	growth inhibition [1, 7]	growth inhibition [1, 8]	growth inhibition ([1]; at 50.0 µM)	growth inhibition [2, 7]	growth inhibition [2, 8]	growth inhibition ([2]; at 50.0 µM)	growth inhibition [3, 7]	growth inhibition [3, 8]	growth inhibition ([3]; at 50.0 µM)	growth inhibition [4, 7]	growth inhibition [4, 8]	growth inhibition ([4]; at 50.0 µM)	growth inhibition [5, 7]	growth inhibition [5, 8]	growth inhibition ([5]; at 50.0 µM)	growth inhibition [6, 7]	growth inhibition [6, 8]	growth inhibition ([6]; at 50.0 µM)
O=NN(CCCl)C(=O)Nc1cc(=O)[nH]c(SCc2ccccc2)n1	-23%	52%	8.95%	3%	10%	-3.6%	-10%	33%	4.7%	14%	12%	45.5%	5%	30%	16.9%	-11%	70% (active)	66.5%
CCCCCCCC/C=C\CCCCCCCC(=O)NCCN(C)C	-1%	99% (active)	99.3% (active)	5%	100% (active)	99.4% (active)	33%	99% (active)	99.5% (active)	2%	99% (active)	68.2%	2%	99% (active)	97.2% (active)	22%	99% (active)	99.5% (active)
CCOC(=O)C(CC(=O)O)=C(c1ccccc1)c1ccccc1	-10%	-7%	17.5%	-5%	-8%	18.5%	3%	14%	7.9%	-31%	4%	79.7% (active)	11%	0%	25.1%	-10%	7%	-7.95%
O=C(OC1C2CCC2C2CC21)c1cc([N+](=O)[O-])cc([N+](=O)[O-])c1 (stereo not given)	-9%	97% (active)	10.9%	4%	99% (active)	98.1% (active)	32%	99% (active)	13%	3%	98% (active)	97.8% (active)	6%	98% (active)	62.2%	42%	99% (active)	58.9%
CCOC(=O)C(Br)c1nc2ccccc2[nH]c1=O (stereo not given)	2%	73% (active)	68.3%	-10%	81% (active)	74.2% (active)	2%	96% (active)	49.1%	2%	49%	28.7%	-7%	86% (active)	81.6% (active)	-5%	98% (active)	92.2% (active)
Clc1ccc(SSN2CCOCC2)cc1	7%	84% (active)	98.5% (active)	-2%	80% (active)	98.9% (active)	1%	98% (active)	98.9% (active)	-2%	40%	61.3%	4%	92% (active)	98.5% (active)	0%	96% (active)	97.2% (active)
O=Cc1c(I)cc(I)c(O)c1I	45%	88% (active)	98.6% (active)	46%	99% (active)	98.7% (active)	79% (active)	100% (active)	97.9% (active)	42%	97% (active)	95.1% (active)	44%	67%	96.8% (active)	56%	97% (active)	97.3% (active)
COC(=O)CNC(=O)C(F)(F)F	-160%	-152%	81.8% (active)	-47%	-49%	68.1%	-61%	-58%	71.7% (active)	-61%	-66%	75.6% (active)	-65%	-73%	59.1%	-141%	-111%	80.5% (active)
c1ccc2c(c1)OCC(CN1CCN(CC3COc4ccccc4O3)CC1)O2 (stereo not given)	41%	57%	76.7% (active)	36%	51%	67%	47%	55%	77.7% (active)	52%	58%	84% (active)	47%	60%	67.9%	47%	60%	81.2% (active)
COc1cc2c(cc1OC)[C@H]1C(=O)c3cc4c(cc3[C@H]1N(C)C2=O)OCO4	-1%	0%	10.3%	1%	-2%	11.9%	-8%	-4%	-2.35%	-6%	-1%	50.4%	-7%	1%	27.7%	0%	-32%	39.8%
COc1ccc(/C=C2\CN(C)C/C(=C\c3ccc(OC)cc3)C2=O)cc1	22%	75% (active)	14.2%	18%	79% (active)	21.6%	3%	87% (active)	31.9%	15%	70% (active)	38.8%	3%	85% (active)	30.8%	25%	87% (active)	26.9%
CSC(=S)N/N=C(C)/C=C/c1ccccc1	9%	98% (active)	98.2% (active)	14%	98% (active)	98.5% (active)	25%	98% (active)	97.7% (active)	-10%	94% (active)	97.8% (active)	13%	98% (active)	97.4% (active)	20%	93% (active)	95.3% (active)
COc1ccccc1C(=O)c1ccc2ccccc2c1	-3%	71% (active)	47.2%	-10%	85% (active)	73% (active)	0%	83% (active)	61.8%	-6%	9%	-17.1%	3%	74% (active)	83.6% (active)	-15%	55%	42.3%
O=C(C[n+]1ccccc1Cl)c1ccc(Oc2ccc(C(=O)C[n+]3ccccc3Cl)cc2)cc1	-34%	0%	90.6% (active)	-5%	-18%	83.2% (active)	-11%	-11%	30.5%	-14%	-15%	91.9% (active)	-40%	-28%	89% (active)	-33%	-48%	80.7% (active)
CC(C)N=Cc1cc(Br)cc(Br)c1O.CC(C)N=Cc1cc(Br)cc(Br)c1O.[Co]	93% (active)	99% (active)	92% (active)	54%	99% (active)	90.6% (active)	87% (active)	99% (active)	98% (active)	88% (active)	99% (active)	65%	98% (active)	99% (active)	86.3% (active)	98% (active)	99% (active)	88.7% (active)
CN(NC(=O)/C(=C\c1ccco1)NC(=O)c1ccccc1)c1cn[nH]c(=O)c1Cl	9%	36%	86.2% (active)	-9%	13%	83.4% (active)	-2%	6%	87.8% (active)	7%	13%	62.7%	-10%	27%	90.6% (active)	-6%	47%	93.5% (active)
O=[N+]([O-])c1ccc(CC(c2ccc([N+](=O)[O-])cc2)(c2ccc([N+](=O)[O-])cc2)c2ccc([N+](=O)[O-])cc2)cc1	2%	-3%	5.05%	1%	1%	12.6%	1%	-16%	-19.3%	5%	-20%	8.7%	5%	4%	41%	0%	1%	26.9%
Clc1ccc(SSc2ccc(Cl)cn2)nc1	5%	69%	78.2% (active)	6%	96% (active)	96.3% (active)	17%	96% (active)	57.9%	-4%	51%	20.6%	-3%	97% (active)	82.8% (active)	11%	92% (active)	81.1% (active)
O=C(Nc1cccc(Cl)c1)OCCOC(=O)Nc1cccc(Cl)c1	30%	99% (active)	99.5% (active)	3%	99% (active)	99.2% (active)	22%	100% (active)	99.3% (active)	2%	98% (active)	98.4% (active)	-4%	99% (active)	99.4% (active)	4%	98% (active)	98.9% (active)
COC(=O)C1(C)CC2C(C)(CCC3(C)C4=CC=C5C(=CC(=O)C(O)=C5C)C4(C)CCC23C)CC1O (stereo not given)	44%	98% (active)	85.8% (active)	44%	98% (active)	87.9% (active)	48%	98% (active)	90.3% (active)	51%	97% (active)	88% (active)	75% (active)	98% (active)	87.3% (active)	50%	96% (active)	85.8% (active)
